Source: PubChem BioAssay (NCATS)
Where “and” joins values, the source holds several entries; their conditions need not be identical. Equal entries are not always repeated. Inconclusive results are not listed. More than one record can exist for a structure, and the calls need not agree. Calls of active or inactive are those of the source. Unless noted, calls come from the whole dose curve; as a rule, active = well fitted curve in the direction sought with a large enough effect; inconclusive = small, poorly fitted or top-dose-only effect, or another doubt; inactive = no such curve, though single readings can be large; an effect the other way counts as inactive or inconclusive.

Legend:
[1] = Cellular Toxicity (caspase-3) H-4-II-E (AID 663); details: Potency: caspase-3 activation; note: potency is the fitted concentration of half-maximal effect;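 for caspase-3 activation: cells exposed to compound for 16 hr before readout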
Procedure, shortened: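 Rat hepatoma H-4-II-E cells (1500/well) plated 5 hr, then exposed to compound titrations for 16 hr at 37 °C. Caspase-Glo 3/7 luminescence read after 20 min at RT; data normalized to DMSO and 100 uM tamoxifen, AC50 from Hill fits.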

[2] = Cellular Toxicity (caspase-3) Hek293 (AID 664);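 note: cells exposed to compound for 16 h at 37 °C before readout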
Procedure, shortened: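 HEK293 cells were exposed to compounds in complete medium for 16 hr at 37 °C, then caspase-3/7 activity was read by Caspase-Glo 3/7 luminescence after 20 min at room temperature. Data normalized to DMSO and 100 uM tamoxifen; AC50 from Hill fits.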

[3] = Cellular Toxicity (caspase-3) NIH 3T3 (AID 666);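 note: caspase signal read after 16 h compound exposure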; note: potency is the fitted concentration of half-maximal effect
Procedure, shortened: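 Mouse NIH 3T3 fibroblasts (1000 cells/well) were treated with compound for 16 hr at 37°C in complete medium; caspase-3/7 activity was read by Caspase-Glo luminescence. Normalized to DMSO and 100 uM tamoxifen; AC50 from Hill fits.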

[4] = target: Cytochrome P450 3A4 (Homo sapiens) (UniProt P08684); assay: qHTS Assay for Inhibitors and Substrates of Cytochrome P450 3A4 (AID 884); note: nearly all actives have a fitted effect of over 50% in size; note: potency is the fitted concentration of half-maximal effect
Chain of Cytochrome P450 3A4 (Homo sapiens) (P08684 whole entry, looked up): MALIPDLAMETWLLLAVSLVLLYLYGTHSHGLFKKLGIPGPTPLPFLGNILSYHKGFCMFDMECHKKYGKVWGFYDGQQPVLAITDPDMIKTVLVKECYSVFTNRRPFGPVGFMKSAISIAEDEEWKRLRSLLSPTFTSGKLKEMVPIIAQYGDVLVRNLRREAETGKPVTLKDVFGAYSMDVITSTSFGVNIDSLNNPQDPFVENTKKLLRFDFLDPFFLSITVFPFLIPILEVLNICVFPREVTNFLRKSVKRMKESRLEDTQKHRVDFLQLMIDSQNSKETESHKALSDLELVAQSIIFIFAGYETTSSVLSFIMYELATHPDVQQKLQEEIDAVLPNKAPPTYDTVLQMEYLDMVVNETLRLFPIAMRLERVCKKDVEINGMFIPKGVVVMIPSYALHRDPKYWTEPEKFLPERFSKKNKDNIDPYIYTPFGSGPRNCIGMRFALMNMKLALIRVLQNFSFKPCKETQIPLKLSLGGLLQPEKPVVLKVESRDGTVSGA
Procedure, shortened: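 20 nM human CYP3A4 with 25 uM Luciferin-PPXE (at KM) in 200 mM KPO4, preincubated 10 min with compound; NADPH regeneration started a 60 min RT reaction. Luciferin detected by luminescence, normalized to 57 uM ketoconazole as full inhibition.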

[5] = Cell Viability - LYMP2-001 (AID 921);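 note: cells exposed to compound for 24 h at 37 °C; nearly all actives have a fitted effect of over 70% in size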; note: potency is the fitted concentration of half-maximal effect
Procedure, shortened: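 Steps: seed 2500 lymphoblastoid cells/well; 5 hr, 37 C; add compound; 24 hr, 37 C; CellTiter-Glo reagent, 30 min room temperature; read luminescence. Concentration-response modeled by Hill equation for AC50.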

[6] = MultiTox-Fluor Cytotoxicity Assay - LYMP1-001 - Dead Cells (AID 946); note: potency is the fitted concentration of half-maximal effect
Procedure, shortened: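 AC50 from Hill fit of concentration-response; data normalized to DMSO (basal) and 15 uM tetraoctylammonium bromide (100%). LYMP1-001 lymphoblastoid cells, 2500/well, 16 hr compound at 37 C; dead-cell protease fluorescence, Ex/Em 485/520.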

[7] = MultiTox-Fluor Cytotoxicity Assay - LYMP1-001 - Live Cells (AID 947); note: potency is the fitted concentration of half-maximal effect
[8] = Cell Viability - LYMP1-002 - Assay at 16 hr (AID 948); note: potency is the fitted concentration of half-maximal effect
Procedure, shortened: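 Seed 2500 LYMP1-002 cells per well in complete medium and hold 5 hr at 37 C. Add compound across a concentration series and incubate 16 hr at 37 C. Add CellTiter-Glo, wait 30 min at room temperature, read luminescence.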

[9] = target: Guanine nucleotide-binding protein G(i) subunit alpha-1 (Homo sapiens) (UniProt P63096); assay: qHTS Assay for Inhibitors of RGS12 GoLoco Motif Activity (Green Fluorophore) (AID 879);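 note: negative values mean loss of peptide binding seen as reduced polarization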
Chain of Guanine nucleotide-binding protein G(i) subunit alpha-1 (Homo sapiens) (P63096 whole entry, looked up): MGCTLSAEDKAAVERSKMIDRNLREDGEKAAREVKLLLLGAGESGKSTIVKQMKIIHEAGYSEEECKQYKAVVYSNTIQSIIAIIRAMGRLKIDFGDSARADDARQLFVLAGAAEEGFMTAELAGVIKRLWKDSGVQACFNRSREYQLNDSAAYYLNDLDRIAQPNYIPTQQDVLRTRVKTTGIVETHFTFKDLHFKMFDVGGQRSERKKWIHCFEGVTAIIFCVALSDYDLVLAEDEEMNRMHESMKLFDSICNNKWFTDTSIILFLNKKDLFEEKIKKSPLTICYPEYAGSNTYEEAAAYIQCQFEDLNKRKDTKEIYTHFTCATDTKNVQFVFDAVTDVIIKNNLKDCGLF
Procedure, shortened: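 Fluorescence polarization assay: 50 nM Gαi1 with 10 nM FITC-labeled RGS12 GoLoco peptide in 10 mM Tris pH 7.5, 150 mM NaCl, 0.1 mM GDP, 0.05% NP40, 10 min at room temperature with compound.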

[10] = target: Cytochrome P450 2C9 (Homo sapiens) (UniProt P11712); assay: qHTS Assay for Inhibitors and Substrates of Cytochrome P450 2C9 (AID 883); note: nearly all actives have a fitted effect of over 60% in size; note: potency is the fitted concentration of half-maximal effect
Chain of Cytochrome P450 2C9 (Homo sapiens) (P11712 whole entry, looked up): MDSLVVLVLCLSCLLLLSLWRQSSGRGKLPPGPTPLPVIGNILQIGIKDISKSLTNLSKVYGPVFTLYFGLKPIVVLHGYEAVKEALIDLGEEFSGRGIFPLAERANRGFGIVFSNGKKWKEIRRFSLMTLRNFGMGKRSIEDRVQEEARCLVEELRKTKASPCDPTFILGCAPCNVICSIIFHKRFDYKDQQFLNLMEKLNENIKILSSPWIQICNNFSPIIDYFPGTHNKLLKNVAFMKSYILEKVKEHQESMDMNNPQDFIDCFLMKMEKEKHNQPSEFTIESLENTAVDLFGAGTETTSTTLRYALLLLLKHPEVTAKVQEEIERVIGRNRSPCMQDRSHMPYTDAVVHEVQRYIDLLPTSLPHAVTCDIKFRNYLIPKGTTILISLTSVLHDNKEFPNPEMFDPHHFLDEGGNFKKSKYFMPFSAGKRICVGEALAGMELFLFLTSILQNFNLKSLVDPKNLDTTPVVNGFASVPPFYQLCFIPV
Procedure, shortened: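 10nM CYP2C9 + 100uM Luciferin-H (=KM), 25mM KPO4; cpd 10 min 37C; NADPH regen, 60 min 37C; stop/detect with P450 Glo-Buffer 20 min; luminescence. Norm. to 57uM sulphaphenazole as full inhibition.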

[11] = target: Cytochrome P450 3A4 (Homo sapiens) (UniProt P08684); assay: qHTS Assay for Activators of Cytochrome P450 3A4 (AID 885); note: nearly all actives have a fitted effect of over 65% in size; note: potency is the fitted concentration of half-maximal effect
Procedure, shortened: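 20nM CYP3A4 + 25uM Luciferin-PPXE (=KM), 200mM KPO4; cpd 10 min RT; NADPH regen, 60 min RT; stop w/ detection buffer, 20 min; luminescence. Normalized to 57 uM ketoconazole.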

[12] = target: Cytochrome P450 2D6 (Homo sapiens) (UniProt P10635); assay: qHTS Assay for Inhibitors and Substrates of Cytochrome P450 2D6 (AID 891); note: nearly all actives have a fitted effect of over 60% in size; note: potency is the fitted concentration of half-maximal effect
Chain of Cytochrome P450 2D6 (Homo sapiens) (P10635 whole entry, looked up): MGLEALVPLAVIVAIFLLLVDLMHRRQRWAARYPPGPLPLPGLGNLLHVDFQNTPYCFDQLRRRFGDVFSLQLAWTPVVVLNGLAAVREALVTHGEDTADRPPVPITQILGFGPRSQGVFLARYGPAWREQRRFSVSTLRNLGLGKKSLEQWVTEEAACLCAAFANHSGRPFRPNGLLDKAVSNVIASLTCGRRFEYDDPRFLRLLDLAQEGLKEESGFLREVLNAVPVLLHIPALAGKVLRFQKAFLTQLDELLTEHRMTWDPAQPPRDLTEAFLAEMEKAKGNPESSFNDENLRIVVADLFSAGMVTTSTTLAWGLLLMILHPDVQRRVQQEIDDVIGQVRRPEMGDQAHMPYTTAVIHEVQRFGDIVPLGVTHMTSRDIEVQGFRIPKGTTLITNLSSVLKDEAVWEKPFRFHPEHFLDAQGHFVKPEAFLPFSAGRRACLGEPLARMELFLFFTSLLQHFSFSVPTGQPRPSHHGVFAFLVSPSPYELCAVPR
Procedure, shortened: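 Human CYP2D6 (5 nM) with 30 uM Luciferin-ME EGE (at Km) in 100 mM KPO4, compound preincubated 10 min, then NADPH regeneration system for 60 min at room temperature. Luciferin read by luminescence; normalized to 1.43 uM quinidine.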

[13] = target: Cytochrome P450 2C19 (Homo sapiens) (UniProt P33261); assay: qHTS Assay for Inhibitors and Substrates of Cytochrome P450 2C19 (AID 899); note: nearly all actives have a fitted effect of over 60% in size; note: potency is the fitted concentration of half-maximal effect
Chain of Cytochrome P450 2C19 (Homo sapiens) (P33261 whole entry, looked up): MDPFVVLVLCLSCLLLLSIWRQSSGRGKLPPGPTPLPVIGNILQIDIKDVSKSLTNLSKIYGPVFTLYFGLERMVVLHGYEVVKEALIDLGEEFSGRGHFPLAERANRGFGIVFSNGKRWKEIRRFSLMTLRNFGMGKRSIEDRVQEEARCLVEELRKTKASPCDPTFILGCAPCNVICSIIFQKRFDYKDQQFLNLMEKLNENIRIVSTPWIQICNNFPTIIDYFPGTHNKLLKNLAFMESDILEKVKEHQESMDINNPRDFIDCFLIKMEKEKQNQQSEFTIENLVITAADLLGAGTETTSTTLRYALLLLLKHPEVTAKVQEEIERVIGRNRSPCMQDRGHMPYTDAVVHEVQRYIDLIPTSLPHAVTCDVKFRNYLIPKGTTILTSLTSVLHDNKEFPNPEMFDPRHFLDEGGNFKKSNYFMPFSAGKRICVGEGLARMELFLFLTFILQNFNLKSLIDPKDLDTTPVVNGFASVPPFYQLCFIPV
Procedure, shortened: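 Luminescent read-out of luciferin formed from Luciferin-H EGE (10uM, equal to KM). Enzyme 5nM in 50mM KPO4; compound added, 10 min at 37C, then NADPH regenerating system for 60 min at 37C. Full inhibition defined by 57uM ketoconazole.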

[14] = qHTS Assay for Identification of Small Molecule Agonists for Thrombopoietin (TPO) Signaling Pathway (AID 917)
Procedure, shortened: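 Luminescence from a Glycoprotein IIb promoter–driven luciferase reporter served as read-out in murine Ba/F3 cells carrying the human TPO receptor. Cells, deprived of IL-3 overnight, received compounds with 26 pM TPO and were incubated 24 hrs at 37 C.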

[15] = target: Muscarinic acetylcholine receptor M1 (Rattus norvegicus) (UniProt P08482); assay: qHTS Assay for Antagonists of Acetylcholine Muscarinic M1 Receptor: Kinetic Measurement of Intracellular Calcium Response (AID 943); note: nearly all actives have a fitted effect of over 75% in size; note: potency is the fitted concentration of half-maximal effect
Chain of Muscarinic acetylcholine receptor M1 (Rattus norvegicus) (P08482 whole entry, looked up): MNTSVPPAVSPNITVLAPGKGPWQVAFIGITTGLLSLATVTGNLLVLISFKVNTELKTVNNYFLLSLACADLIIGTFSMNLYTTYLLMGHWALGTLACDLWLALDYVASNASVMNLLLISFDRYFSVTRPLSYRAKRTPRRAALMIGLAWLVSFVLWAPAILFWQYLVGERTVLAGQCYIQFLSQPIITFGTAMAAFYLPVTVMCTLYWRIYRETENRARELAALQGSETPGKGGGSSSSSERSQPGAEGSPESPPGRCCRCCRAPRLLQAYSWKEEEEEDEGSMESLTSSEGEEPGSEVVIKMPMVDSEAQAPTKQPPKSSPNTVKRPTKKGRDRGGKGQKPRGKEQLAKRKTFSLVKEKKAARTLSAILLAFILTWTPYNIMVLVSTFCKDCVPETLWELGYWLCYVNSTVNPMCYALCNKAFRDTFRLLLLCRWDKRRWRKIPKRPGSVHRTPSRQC
Procedure, shortened: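 CHO cells stably expressing rat M1 were loaded with no-wash Fluo-4 dye for 1 h at 37C, pre-incubated 10 min with compound, then challenged with EC80 carbachol (100 nM final); kinetic calcium read 4 min, peak/basal ratio.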

[16] = target: Muscarinic acetylcholine receptor M1 (Rattus norvegicus) (UniProt P08482); assay: qHTS Assay for Antagonists of Acetylcholine Muscarinic M1 Receptor: Measurement of IP-One Response (AID 944); note: nearly all actives have a fitted effect of over 75% in size; note: potency is the fitted concentration of half-maximal effect
Procedure, shortened: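 CHO cells expressing rat M1 receptor, recovered overnight, were pre-incubated 10 min with compound, then stimulated 30 min with carbachol at EC80 (200 nM) in LiCl-containing buffer, pH 7.4. IP1 accumulation was read by HTRF (620/665 nm).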

[17] = target: Pyruvate kinase (Leishmania mexicana) (UniProt Q27686); assay: qHTS Validation Assay for Inhibitors of Leishmania Mexicana Pyruvate Kinase (AID 945)
Chain of Pyruvate kinase (Leishmania mexicana) (Q27686 2-499 E452W): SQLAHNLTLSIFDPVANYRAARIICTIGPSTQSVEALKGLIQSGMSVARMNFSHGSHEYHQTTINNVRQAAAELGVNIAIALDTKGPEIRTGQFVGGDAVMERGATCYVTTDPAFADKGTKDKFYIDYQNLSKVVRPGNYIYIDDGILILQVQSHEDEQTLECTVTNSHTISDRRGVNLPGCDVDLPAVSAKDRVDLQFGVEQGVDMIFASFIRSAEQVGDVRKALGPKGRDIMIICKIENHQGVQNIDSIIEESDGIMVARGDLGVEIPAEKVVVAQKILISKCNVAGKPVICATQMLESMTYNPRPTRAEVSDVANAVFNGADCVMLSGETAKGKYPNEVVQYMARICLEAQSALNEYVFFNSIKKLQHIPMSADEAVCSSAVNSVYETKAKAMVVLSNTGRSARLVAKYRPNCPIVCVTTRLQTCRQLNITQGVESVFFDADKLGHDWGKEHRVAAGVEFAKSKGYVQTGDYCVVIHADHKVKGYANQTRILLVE
Procedure, shortened: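 Compounds are tested as eight-point concentration series. Reactions contain 0.2 nM LmPYK E451W, 0.5 mM PEP, 0.1 mM ADP, 7 mM MgCl2 and 50 mM KCl at pH 7.2, run 1 h at room temperature, then read by PKLight luminescence.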

[18] = Confirmation and Secondary Assay for Modulators of Hemoglobin Beta Chain Splicing at IVS2 705 locus (AID 930);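 note: HeLa cells stably expressing the EGFP-705 splicing reporter; GFP fluorescence per well restored by corrected splicing of the IVS2-705 intron in EGFP; series mostly up to about 46 µM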
Procedure, shortened: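 Fluorescence gain (488 nm laser, 500-520 nm PMT) reflects restored correct splicing of a mutant IVS2-705 intron inside EGFP in stably transfected HeLa cells after 2-day compound treatment.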

[19] = qHTS Assay for Identification of Small Molecule Antagonists for NFkB Signaling Pathway (AID 895; active = well fitted inhibition curve with a large enough effect in the signal ratio, with a control signal flat, not every such curve was filed as active; the % refers to the signal ratio)
Procedure, shortened: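 ME-180 NFkB-bla cells (beta-lactamase under NFkB response element), plated overnight, treated with compound then 10 pM TNF alpha (about EC50) for 5 hrs at 37 C. LiveBLAzer FRET read at 460/530 nm emission, 405 nm excitation.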

[20] = qHTS Assay for Identification of Small Molecule Antagonists for Thrombopoietin (TPO) Signaling Pathway (AID 918); details: TPO-dependent cell signaling reporter, antagonist mode; note: potency is the fitted concentration of half-maximal effect; nearly all actives have a fitted effect of over 60% in size
Procedure, shortened: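 Murine Ba/F3 cells stably expressing human TPO receptor and a Glycoprotein IIb promoter–luciferase reporter were IL-3-starved overnight, treated with compounds plus TPO (26 pM final, its EC50) for 24 hrs at 37 C, then read by luminescence.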

Measured: Potency

c1ccc2occc2c1
inactive: [1] | [2] | [3] | [4] | [5] | [6] | [7] | [8]

CCCCCCCCCCCCCCCC[n+]1ccccc1
inactive: [2] | [3]
active: [5] 10 µM | [6] 10 µM | [7] 20 µM | [8] 25.1 µM

Cn1cnc2c(NCc3ccccc3)nc(NCCO)nc21
active: [12] 3.16 µM and 1.26 µM
inactive: [9] | [10] | [11] | [13] | [14] | [15] | [16] | [17]

Cc1cc(C(C)(C)C)c(O)c(C(C)(C)C)c1
inactive: [1] | [3] | [4] | [5] | [18] | [6] | [7] | [8]

COc1cc(C=O)ccc1O
inactive: [1] | [2] | [3] | [4] | [5] | [6] | [7] | [8]

Cc1ccc(O)cc1
inactive: [1] | [2] | [3] | [5] | [18] | [6] | [7] | [8]

Brc1ccccc1-c1ccccc1
inactive: [1] | [2] | [3] | [4] | [5] | [6] | [7] | [8]

Nc1c2ccccc2nc2ccccc12
active: [1] 31.6 µM | [3] 39.8 µM | [5] 12.6 µM | [6] 12.6 µM | [8] 15.8 µM
inactive: [18] | [7]

CC(C)(c1ccc(O)cc1)c1ccc(O)cc1
inactive: [1] | [2] | [3] | [11] | [5] | [6] | [7] | [8]

CC(=O)OC/C=C(C)/C=C/C=C(C)/C=C/C1=C(C)CCCC1(C)C
inactive: [1] | [3] | [18] | [7] | [8]

CCCCC(CC)COC(=O)c1ccccc1C(=O)O (stereo not drawn)
inactive: [1] | [2] | [3] | [4] | [5] | [6] | [7] | [8]

Nc1cccc2c(N)cccc12
inactive: [1] | [2] | [3] | [5] | [6] | [8]

C1=CC2C3C=CC(C3)C2C1 (stereo not drawn)
inactive: [1] | [2] | [3] | [4] | [5] | [6] | [7] | [8]

O=C(Oc1ccccc1)c1ccccc1O
inactive: [1] | [2] | [3] | [4] | [5] | [6] | [7] | [8]

CC(C)C(C)(C)C(C)(C)C(C)(C)S
inactive: [1] | [2] | [3] | [4] | [5] | [6] | [7] | [8]

O=C(c1ccccc1)c1ccccc1
inactive: [1] | [2] | [3] | [5] | [6] | [7] | [8]

CCCC(=O)c1cc(O)c(O)cc1O
inactive: [1] | [2] | [3] | [4] | [5] | [6] | [7] | [8]

Oc1ccccc1
inactive: [1] | [2] | [3] | [4] | [5] | [6] | [7] | [8]

O=C(NO)c1ccccc1
inactive: [1] | [2] | [3] | [4] | [5] | [6] | [7] | [8]

Nc1ccc(O)cc1
active: [8] 50.1 µM
inactive: [2] | [3]

OCc1c[nH]c2ccccc12
inactive: [1] | [2] | [3] | [4] | [5] | [18] | [6] | [7] | [8]

CC(C)(C)c1ccc(O)c(O)c1
inactive: [1] | [2] | [4] | [6] | [7]
active: [5] 31.6 µM

Cc1ccc2c(Cl)cc(Cl)c(O)c2n1
inactive: [4] | [18]

COc1ccccc1N1CCN(CCN2C(=O)CC3(CCCC3)CC2=O)CC1
inactive: [9] | [11] | [17]

Cc1nn(-c2ccccc2)c(C)c1/C=N/N1CCN(Cc2ccccc2)CC1
inactive: [4]
active: [11] 10 µM

C[N+](C)(C)CCO
active: [4] 31.6 µM
inactive: [9] | [14] | [18] | [16] | [17]

O=C(O)Cc1ccc(OCCNC[C@H](O)c2ccccc2)cc1
inactive: [4]

C[C@@H](C1=C(CCN(C)C)Cc2ccccc21)c1ccccn1
active: [10] 0.501 µM | [13] 2.51 µM

CCOC(=O)NNc1nncc2ccccc12
inactive: [4] | [18]

CC(=O)OCC[N+](C)(C)C
inactive: [4] | [18]

COC(=O)c1c(Cl)c(Cl)c(C(=O)OC)c(Cl)c1Cl
inactive: [4] | [18]

C1N2CN3CN1CN(C2)C3
inactive: [4] | [18]

Brc1ccc([C@H]2CN3CCSC3=N2)cc1
inactive: [9] | [11] | [17]
active: [15] 12.6 µM

NC(N)=NCCCCN=C(N)N
active: [16] 10 µM
inactive: [9] | [19] | [14] | [18] | [17]

O=[N+]([O-])c1ccc(-c2nc(-c3ccc(F)cc3)c(-c3ccncc3)[nH]2)cc1
active: [4] 0.158 µM | [20] 12.6 µM
inactive: [9] | [11] | [15] | [17]

CC(C)N(CCC(=O)c1ccc2ccccc2c1)Cc1ccccc1
inactive: [9] | [11] | [15] | [16] | [17]
active: [12] 2 µM | [20] 2.51 µM

CC(NCCC(c1ccccc1)c1ccccc1)c1ccccc1 (stereo not drawn)
inactive: [18]

OC(CCCN1CCCCC1)(c1ccccc1)c1ccccc1
active: [12] 0.126 µM

Nc1ncnc2nc[nH]c12
inactive: [4] | [18]

O=C(O)/C=C(\CC(=O)O)C(=O)O
inactive: [4] | [18]

CN(C)c1cc2c(Nc3ccc4c(cnn4Cc4ccccc4)c3)ncnc2cn1
inactive: [9] | [11] | [17]
active: [4] 5.01 µM | [16] 11.2 µM

CCN(CC)CCOc1ccc(/C(=C(\Cl)c2ccccc2)c2ccccc2)cc1
inactive: [10] | [4] | [18]
active: [12] 5.01 µM

CN(C(=O)C(Cl)Cl)c1ccc(OC(=O)c2ccco2)cc1
inactive: [4]

O=C1NC(c2cccc([N+](=O)[O-])c2)=CCN1c1ccccc1O
inactive and 6.31 µM (active): [13]
inactive: [9] | [10] | [12] | [14] | [15] | [16] | [17]
